Rows were chosen to be rich in hits. Some 13% of all compounds tested hit in one or more screens of this group.
Lmaj promast: reduces viability of Leishmania major promastigotes; resazurin fluorescence viability; inhibition, % at 10 µM; 9% of 200,000 active; in the data active = inhibition above about 50%;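 note: promastigotes grown with compound for 44 hours at 28 °C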
RAM network inh: yeast RAM network inhibition. S. cerevisiae dse1pr::URA3 reporter, 5-FOA growth OD615, 2 d; analog-sensitive cbk1-as2 kinase mutant strain. inhibition, % at 50 µM. 1.8% of 190,000 active. AID 868;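 active = inhibition above a set limit, 3 SD over mean compound inhibition, cut at about 8.4% in these data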;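 note: 0% = DMSO-only wells with no growth and 100% = 10 µM 1-NA-PP1 full growth; inhibition rescues growth on 5-FOA so higher OD means more RAM inhibition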
WT yeast gro inh: growth inhibition of WT yeast, mitochondrial fusion screen; mitochondrial fusion phenotypic screen, WT strain; inhibition, % at 10 µM; 2.1% of 190,000 active; AID 1362; in the data active = inhibition above about 58%; tested in S. cerevisiae
CHOP inhibitor: CHOP inhibition in unfolded protein response. CHO-K1 CHOP-promoter luciferase, tunicamycin-induced, 15-18 h. 3.8% of 220,000 active. inhibition, % at 10 µM. AID 2732;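 active = compounds that reduced the stress-induced luciferase reporter signal by more than about 70% of percent inhibition, limit read from the data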;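 note: 0% = tunicamycin plus vehicle and 100% = wells without tunicamycin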
An asterisk follows results filed as active; nt = not tested or not shown.

SMILES	Lmaj promast	RAM network inh	WT yeast gro inh	CHOP inhibitor
Cc1ccc(Nc2nnc(SCC(=O)Nc3cc(C(=O)O)ccc3C)s2)c(C)c1	nt	nt	nt	0.5
N#CCCn1cc(C(=O)Nc2ccc(C(=O)O)cc2)c(-c2ccc([N+](=O)[O-])cc2)n1	-1.2	8.8*	10.0	-4.5
O=C(NC(=S)NCc1ccccc1)C1CCCCC1	14.8	1.9	6.6	88.9*
COc1ccc(-c2csc(Nc3ccc(S(=O)(=O)Nc4cc(OC)nc(OC)n4)cc3)n2)cc1	2.6	7.2	-28.2	88.8*
Brc1ccccc1OCCCN1CCCCCC1	90.4*	0.7	7.9	7.4
Cc1ccc(-c2nnn(CC(=O)N(c3ccccc3F)C(C(=O)NC3CCCC3)c3ccco3)n2)o1 (centres undefined)	11.8	8.2	-14.2	30.7
CCC(c1nnnn1C1CCCCC1)N(Cc1ccco1)Cc1cc2ccc(OC)cc2[nH]c1=O (centres undefined)	74.3*	6.1	10.3	68.8
O=C(O)/C=C/C(=O)N(Cc1ccccc1)Cc1ccco1	2.3	-0.9	-3.0	-4.4
S=C(c1ccc(N2CCCC2)c(Br)c1)N1CCCCC1	3.4	0.2	55.8	-7.6
OCCCCNCc1ccc(OCc2ccc(Cl)cc2)cc1	100.5*	-1.1	24.1	35.2
Cc1ccc2cc(C(c3nnnn3C3CCCC3)N(Cc3ccco3)Cc3cccs3)c(=O)[nH]c2c1 (centres undefined)	81.8*	0.5	8.0	45.2
O=C(Nc1ccc(F)cc1)c1sc2cc(C(F)(F)F)cnc2c1-c1cccs1	56.3*	2.7	10.7	48.6
Cc1cc(C)nc(Sc2ccc([N+](=O)[O-])cc2[N+](=O)[O-])n1	86.6*	3.3	-2.9	-9.3
CCOc1ccc(NC(=O)CCCOc2cc(=O)n(C)c3ccccc23)cc1	-3.1	6.6	-18.1	74.2*
O=C(Nc1cccc(-c2nc3cccnc3s2)c1)c1ccc(Cl)nc1	nt	nt	nt	80.8*
Cc1ccc(NC(=S)NCCCN2CCOCC2)cc1C	nt	nt	nt	-1.2
Cc1ccc(-c2cc(N)n(-c3ccccc3)n2)cc1	6.9	2.2	-1.1	28.8
CC(C)(C)c1ccc(NC(=O)CSc2nnc(-c3n[nH]c4ccccc34)o2)cc1	3.9	5.8	35.0	93.5*
CCCOC(=O)Nc1nc2ccccc2o1	0.6	0.7	2.7	29.0
CCOC(=O)Cc1csc(NC(=O)CSc2nnc(-c3ccncc3)o2)n1	51.1*	2.3	16.8	43.7
COc1ccc2cnn(-c3ccc(OC(F)(F)F)cc3)c(=O)c2c1OC	nt	nt	nt	-13.5
C=CCn1c(COc2ccc(CC)cc2)nnc1SC/C(O)=C(\C#N)c1nc2ccccc2[nH]1	-4.5	3.9	-6.9	88.1*
CC(C)(C)c1cc(Cl)c(O)c(NC(=S)NC(=O)c2cccnc2)c1	-8.5	5.7	10.1	73.1*
CCCS(=O)(=O)N1CCN(CCCc2ccccc2)CC1	78.7*	2.7	8.1	17.4
COc1ccc(N2C(=O)CS/C2=N\C(=S)Nc2ccccc2)cc1	nt	nt	nt	-1.6
SMILES	Lmaj promast	RAM network inh	WT yeast gro inh	CHOP inhibitor
Cc1ccccc1/C=C/c1cc[n+](C)cc1	-1.1	-0.2	-4.1	-10.0
COc1ccc(NC(=O)CSc2nc3ccccc3c(=O)n2CCC(=O)N2CCCCC2)cc1	70.0*	0.0	-5.9	5.2
c1ccc(COc2ccc(OCCCN3CCCC3)cc2)cc1	99.8*	2.0	-4.3	44.9
Cc1c(NC(=O)C(C)n2cc([N+](=O)[O-])cn2)c(=O)n(-c2ccccc2)n1C (centres undefined)	-4.4	1.2	1.1	12.1
COc1cccc(NC(=S)/C(=C(\[O-])c2ccc([N+](=O)[O-])cc2)[n+]2ccccc2)c1	-5.7	4.7	5.6	-4.2
CN(C)CCNC(=S)Nc1ccc(Br)cc1	-4.2	0.1	16.3	-10.9
CCn1c(-c2ccc(F)cc2)cnc1SCC(=O)N1CCCCC1C (centres undefined)	3.6	0.0	18.8	36.8
CCC(C)(NC=O)C(=O)Nc1c(C)cccc1C (centres undefined)	nt	nt	nt	-5.6
Cc1cc(C)cc(C(=O)NCC(=O)OCC(=O)c2cc(C)n(CC(F)(F)F)c2C)c1	-5.4	7.1	6.8	-3.6
O=c1[nH]c(SCc2n[nH]c(=S)n2-c2ccccc2)nc2sc3c(c12)CCC3	0.3	1.7	-4.9	19.5
Cc1ccc(S(=O)(=O)N(C)c2ccc3sc(C)nc3c2)cc1	-4.8	0.4	-8.9	9.5
COc1cccc(CNc2nc3ccccc3n2CCN2CCCCC2)c1OC	99.8*	1.4	4.1	-5.1

Compound activity as filed in PubChem.
